The record followed here is the supplement of paper PMC8728848.

Experiment in all cases: glycan array binding signal (z-score within array); higher = stronger binding
Holding throughout (details): glycan notation: IUPAC condensed, linker removed

The target of assay [1] is Fuc(a1-3)[Gal3S(b1-4)]Glc. An outline of the steps: (§1)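 Glycan array data came from 3228 arrays in the Consortium for Functional Glycomics database, and only arrays with an available protein sequence were kept. Glycan names were put into IUPAC-condensed notation, and columns mapping to the same glycan were averaged. The binding signal is a within-array Z-score, averaged across arrays of one protein sequence run at different concentrations or buffers and across linkers. A negative Z-score can be read as non-binding.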

The target of assay [2] is Fuc(a1-3)[GalNAc(b1-4)]Gal(b1-4)GlcNAc. An outline of the steps: as §1
Assay [3] deals with Gal(a1-2)Gal. An outline of the steps:
as §1

Assay [4] addresses Gal(a1-4)Gal(b1-4)Gal. An outline of the steps:
as §1

In assay [5] the target is Gal(b1-3)Gal. An outline of the steps: as §1
The target of assay [6] is Gal(b1-3)GalNAc(b1-3)Gal(a1-4)Gal(b1-4)Glc. An outline of the steps:
as §1

The target in assay [7] is Gal(b1-3)GlcNAc(b1-3)Gal(b1-3)GlcNAc. An outline of the steps: as §1
Assay [8] deals with Gal(b1-3)[Fuc(a1-4)]GlcNAc(b1-3)Gal(b1-4)GlcNAc. An outline of the steps: as §1
Assay [9] has as its target Gal(b1-3)[Fuc(a1-4)]GlcNAc(b1-3)Gal(b1-4)[Fuc(a1-3)]GlcNAc. An outline of the steps: as §1
Assay [10] deals with Gal(b1-4)GalNAc(a1-3)[Fuc(a1-2)]Gal(b1-4)GlcNAc. An outline of the steps:
as §1

The target of assay [11] is Gal(b1-4)GalNAc(b1-3)[Fuc(a1-2)]Gal(b1-4)GlcNAc. An outline of the steps: as §1
Assay [12] has as its target Gal(b1-4)Glc6S. An outline of the steps: as §1
The target of assay [13] is Gal(b1-4)GlcNAc(b1-3)Gal(b1-4)[Fuc(a1-3)]GlcNAc(b1-3)Gal(b1-4)[Fuc(a1-3)]GlcNAc. An outline of the steps:
as §1

Assay [14] addresses Gal3S(b1-3)GalNAc. An outline of the steps:
as §1

For assay [15], the target named is Gal3S(b1-4)GlcNAc6S. An outline of the steps:
as §1

Assay [16] addresses Gal4S6S(b1-4)GlcNAc. An outline of the steps:
as §1

Assay [17] addresses GlcA(b1-6)Gal. An outline of the steps: as §1
Assay [18] addresses GlcNAc(b1-3)Gal(b1-3)GalNAc. An outline of the steps: as §1
The target in assay [19] is GlcNAc(b1-4)GlcNAc(b1-4)GlcNAc. An outline of the steps:
as §1

Assay [20] addresses Kdn(a2-3)Gal(b1-3)GlcNAc. An outline of the steps:
as §1

Assay [21] concerns the target Man(a1-2)Man(a1-2)Man(a1-3)[Man(a1-2)Man(a1-3)[Man(a1-2)Man(a1-6)]Man(a1-6)]Man(b1-4)GlcNAc(b1-4)GlcNAc. An outline of the steps: as §1
Assay [22] deals with Neu5Ac(a2-3)Gal(b1-4)GlcNAc(b1-3)Gal(b1-4)GlcNAc. An outline of the steps:
as §1

Assay [23] concerns the target Neu5Ac(a2-3)Gal(b1-4)GlcNAc(b1-6)[Gal(b1-3)]GalNAc. An outline of the steps: as §1
Assay [24] addresses Neu5Ac(a2-3)Gal6S(b1-4)[Fuc(a1-3)]GlcNAc. An outline of the steps:
as §1

In assay [25] the target is Neu5Ac(a2-8)Neu5Ac(a2-8)Neu5Ac(a2-8)Neu5Ac(a2-3)[GalNAc(b1-4)]Gal(b1-4)Glc. An outline of the steps: as §1
Assay [26] deals with Gal(a1-3)GalNAc. An outline of the steps:
as §1

In assay [27] the target is Gal(a1-4)Gal(b1-4)Glc. An outline of the steps:
as §1

Assay [28] deals with Gal(b1-3)GalNAc(b1-4)Gal(b1-4)Glc. An outline of the steps:
as §1

Assay [29] concerns the target Gal(b1-4)GlcNAc(b1-3)[Gal(b1-4)GlcNAc(b1-6)]GalNAc. An outline of the steps: as §1
The target of assay [30] is Gal3S(b1-3)[Fuc(a1-4)]GlcNAc. An outline of the steps: as §1
Assay [31] deals with Gal6S(b1-4)Glc6S. An outline of the steps:
as §1

Assay [32] addresses Glc(a1-4)Glc. An outline of the steps:
as §1

The target in assay [33] is GlcNAc(b1-2)Gal(b1-3)GalNAc. An outline of the steps:
as §1

For assay [34], the target named is Neu5Ac(a2-3)[GalNAc(b1-4)]Gal(b1-4)Glc. An outline of the steps:
as §1

Assay [35] has as its target Neu5Ac(a2-6)Gal(b1-4)GlcNAc(b1-3)Gal(b1-4)[Fuc(a1-3)]GlcNAc(b1-3)Gal(b1-4)[Fuc(a1-3)]GlcNAc. An outline of the steps: as §1
Assay [36] concerns the target Neu5Ac(a2-8)Neu5Ac(a2-8)Neu5Ac(a2-3)Gal(b1-4)Glc. An outline of the steps: as §1
In assay [37] the target is Neu5Gc(a2-3)Gal(b1-3)GlcNAc. An outline of the steps: as §1
For assay [38], the target named is Neu5Gc(a2-3)Gal(b1-4)[Fuc(a1-3)]GlcNAc. An outline of the steps:
as §1

The entries come from a sample that favours the strongest signals as a whole.

B1: C-Reactive Protein (Homo sapiens), P02741 (protein)
chain: MEKLLCFLVLTSLSHAFGQTDMSRKAFVFPKESDTSYVSLKAPLTKPLKAFTVCLHFYTELSSTRGYSIFSYATKRQDNEILIFWSKDIGYSFTVGGSEILFEVPEVTVAPVHICTSWESASGIVEFWVDGKPRVRKSLKKGYTVGAEASIILGQEQDSFGGNFEGSQSLVGDIGNVNMWDFVLSPDEINTIYLGGPFSPNVLNWRALKYEVQGEVFTKPQLWP
B1: the “glycan array binding signal (z-score)” value in assay [1] was 0.735; in [2] it was -0.478; in assay [3] it was -0.469; in [4], -0.603; in assay [5], -0.554; in [6], -0.576. Also, the “glycan array binding signal (z-score)” value was 1.62 in assay [7]; -0.4 in assay [8]; -0.468 in assay [9]; -0.454 in [10]; -0.521 in assay [11]; 0.381 in [12]. Besides, the “glycan array binding signal (z-score)” value in assay [13] is 0.095; in [14], 0.199; in assay [15] it was 1.48; in assay [16], 2.24; in assay [17] it was -0.49; in [18], -0.505. Besides, the “glycan array binding signal (z-score)” value is 1.94 in [19]; -0.402 in assay [20]; -0.496 in assay [21]; -0.055 in assay [22]; 1.51 in assay [23]; 0.578 in [24]. Further, the “glycan array binding signal (z-score)” value in [25] stood at 0.158.

B2: IRp60B (Homo sapiens), Q9UGN4-3 (protein)
chain: MWLPWALLLLWVPAGDHSELSQNPKQAATQSELHYANLELLMWPLQEKPAPPREVEVEYSTVASPREELHYASVVFDSNTNRIAAQRPREEEPDSDYSVIRKT
In the case of B2, the “glycan array binding signal (z-score)” value in assay [26] was 0.074; in [27] it was 5.38; in assay [28], 2.68; in [10], -0.378; in assay [29], 4.42; in assay [30], 4.5. The “glycan array binding signal (z-score)” value in assay [31] is -0.421; in assay [32] it was -0.26; in assay [33], -0.44; in [34], -0.323; in [35], 1.2; in [36], 1.18. The “glycan array binding signal (z-score)” value is -0.475 in assay [37] and -0.107 in [38].
